Source: PubChem
Anthrax LF inh2: anthrax lethal factor protease inhibition; P15917; multiplex microsphere protease cleavage assay, LF; inhibition, % at 10 µM; 360,000 tested, 0.12% active; AID 588501; also: plate controls were buffer without enzyme for full effect and enzyme alone for no effect
BoNT-A LC inh2: inhibitors of Botulinum neurotoxin A light chain protease; multiplex microsphere protease substrate cleavage, flow cytometry; inhibition, % at 10 µM; 360,000 tested, 0.17% active; also: plate controls were buffer without enzyme for full effect and enzyme alone for no effect
BoNT-F LC inh: inhibitors of Botulinum neurotoxin F light chain protease; Multiplex microsphere protease cleavage assay, flow cytometry; 360,000 tested, 0.22% active; AID 588497; inhibition, % at 10 µM; in the data active = inhibition above about 35%, passing the limit was not always enough; inconclusive = no clear call, values can overlap the other calls; also: plate controls were buffer without enzyme for full effect and enzyme alone for no effect
MazEF act: MazEF (E. coli) toxin RNase activation | P0AE70 | FAM/BHQ RNA-DNA oligo cleavage fluorescence, 5 h | activation, % at 20 µM | 350,000 tested, 0.32% active | AID 504720; in the data active = activation above about 50%
Target sequence (P0AE70 whole entry, looked up): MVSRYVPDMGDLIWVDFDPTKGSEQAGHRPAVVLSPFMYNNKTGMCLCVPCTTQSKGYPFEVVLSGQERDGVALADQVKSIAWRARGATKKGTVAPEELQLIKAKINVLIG
Bead autofluor: compound fluorescence in toxin protease inhibitor counterscreen. compound autofluorescence counterscreen, microsphere flow cytometry; stronger effect = higher value. 360,000 tested, 3.1% active. fluorescence intensity (no concentration beside the values); in the data active = fluorescence intensity above about 16000; inconclusive = no clear call, values can overlap the other calls
* marks the source's active call; other numbers are inactive results; ? = inconclusive; . = not tested or not shown. Rows were chosen to be rich in hits. Some 3.7% of all compounds tested hit in one or more screens of this group. Rule as the data show it, unless noted: active = inhibition above about 30%; inconclusive = no clear call, values can overlap the other calls; inactive = below that.

SMILES	Anthrax LF inh2	BoNT-A LC inh2	BoNT-F LC inh	MazEF act	Bead autofluor
COc1ccc(Nc2cc(C)nc(N)n2)cc1	2	2	?	9	4666
CCc1nnc(NC(=O)CSc2nc3cc4c(cc3cc2C)OCCO4)s1	-1	2	0	55*	15848
Cc1c(N=Cc2c(O)n(C)c(=O)c3ccccc23)c(=O)n(-c2ccccc2)n1C	1	0	10	300*	7445
Cc1cccc(OCc2nnc(SCC(=O)N3CCCC3)n2C)c1	0	0	4	2	16407*
COc1ccc(NCc2nnc(SCC(=O)Nc3cc(C)cc(C)c3)o2)cc1	-3	?	-2	-2	21267*
COC(=O)C1CCC(=O)N1C(c1ccc(OC)cc1)c1cc(OC)c(OC)c(OC)c1 (centres undefined)	-9	0	-6	5	3582
CC(=O)N1CCN(c2ccccc2NC(=O)c2cccs2)CC1	11	1	-2	10	4202
O=C(CSc1nn(-c2ccccc2)c(=S)s1)Nn1cnnc1	-3	-1	-10	3	3527
O=C1/C(=C/c2cc([N+](=O)[O-])ccc2Cl)N2CCC1CC2	5	0	-2	0	16507*
COc1ccc(CN2CCNC(=O)C2CC(=O)N2CCCN(C(C)=O)CC2)cc1OC (centres undefined)	1	0	3	9	4446
CCOc1cc(NC(=S)Nc2ccccc2OC)c(OCC)cc1NC(=O)c1ccccc1C	-5	1	-2	-3	16184*
COc1ccc(CNC(=O)CCC(=O)Nc2nnc(C(F)(F)F)s2)cc1	0	0	2	1	4368
Cc1ccc(NC(=O)CSc2nnc(-c3cccs3)n2Cc2ccco2)cc1	-1	-1	-12	1	11600
COc1ccc(CC(=O)Nc2ccc(S(=O)(=O)Nc3nccc(C)n3)cc2)cc1	0	0	0	-9	5765
Cn1c(=O)c(C(=O)c2ccc(S(C)(=O)=O)c(Cl)c2Cl)c(O)c2ccccc21	6	0	?	4	3967
CCC(C)OC(=O)C1=C(C)NC(=O)NC1c1ccc(F)cc1 (centres undefined)	0	-1	-6	-2	10770
CCc1nc2ccc(C(=O)NCCCN3CCCC3=O)cn2c1N(CCC(C)C)CCN(C)C	-4	0	6	.	2902
O=C(CCCN1C(=O)c2ccccc2C1=O)NCc1cccnc1	-4	-1	-3	3	22861*
CC1CCCN(C(=O)CSc2cnc3ccccc3n2)C1 (centres undefined)	-1	0	-4	-1	19588*
Cc1ccc(S(=O)(=O)c2nnn3c2nc(NC2CCN(Cc4ccccc4)CC2)c2ccccc23)cc1C	-2	0	-1	-57	6525
N#C/C(=C\c1cccc(O)c1)C(=O)N1CCCCC1	7	-2	47*	7	4481
COc1ccc2[nH]c3nc(SCC(=O)NNC(=O)c4ccc(OC)c(OC)c4)nnc3c2c1	-2	1	0	4	21437*
COc1ccc(OCC(=O)N/N=C2\CCCc3ccccc32)cc1	2	-1	-19	-5	2470
CCOC(=O)Cn1nc(C)n(-c2c(C)cccc2C)c1=O	-2	0	-2	0	3968
O=C(CCNS(=O)(=O)c1ccc(Br)cc1)N1CCN(c2ccccc2O)CC1	3	0	0	4	?
SMILES	Anthrax LF inh2	BoNT-A LC inh2	BoNT-F LC inh	MazEF act	Bead autofluor
CCC(=O)Nc1ccc(C(=O)COC(=O)Cc2ccsc2)cc1	-4	0	12	-7	5443
COc1ccc(CC(=O)Nc2c3c(nn2-c2cccc(C)c2C)CS(=O)(=O)C3)cc1	1	1	1	-5	22126*
COc1ccccc1C(=O)N/C(=C\c1cn(S(=O)(=O)N(C)C)c2ccccc12)C(=O)N1CCCC1	0	0	3	5	5866
O=C(Nc1ccon1)c1ccc(Cl)s1	2	?	-3	9	17115*
CCOC(=O)c1[nH]c2ccccc2c1CCCN1C(=O)c2ccccc2C1=O	-2	1	0	-7	3338
CC(=O)N1CCc2cc(NC(=O)C3(C)CCN3Cc3ccccc3Cl)ccc21 (centres undefined)	-1	0	-2	.	3370
Cc1cccc2c3nc4ccccc4nc3n(C)c12	7	45*	4	165*	4110
CCOc1cc2c(cc1/C=C/c1noc(C)c1[N+](=O)[O-])OC(C)C2 (centres undefined)	4	15	27	370*	11411
COc1ccccc1C(=O)NCCCN1CCCC1=O	-6	5	7	-3	20201*
COc1ccc(CN(Cc2cc3cc(C)ccc3[nH]c2=O)C(=O)N(C)C)cc1	2	0	12	-2	4427
COc1cccc(OCCN2CCN(c3ncnc4c3cnn4-c3ccccc3)CC2)c1	-3	-2	-7	-3	16922*
COc1ccc(NC(=O)CSc2nnc(-c3ccccn3)n2N)cc1	-24	34*	35*	-3	9304
CCc1nnc(NC(=O)CCc2ccc(C)o2)s1	-3	0	-5	6	10756
O=C(O)c1ccc(-c2cccc(Cl)c2)o1	0	?	3	-7	23409*
COc1cccc(OC)c1OCCCc1c(C)n[nH]c1C	-2	-1	-14	-3	10100
COC(=O)[C@H]1C[C@H](OC(=O)NC2CC2)[C@@]2(O)CN(S(=O)(=O)c3ccc(C)cc3)CC2[C@H]1C(=O)OC (some centres undefined)	2	0	-2	-36	2878
O=C(NNC(=O)c1cccs1)c1ccco1	0	-1	5	4	3409
O=C(c1ccccc1)N1CCN(c2ccccc2)CC1	0	0	-6	4	2922
CC(C)C[C@H](NC(=O)c1[nH]cnc1C(=O)Nc1ccccc1F)C(=O)OC(C)(C)C	-1	0	-4	-7	3470
Oc1ccccc1C1=Nc2ncnn2C(c2ccccc2)C1 (centres undefined)	-10	-1	-4	0	16346*
O=C(NC(c1ccc(Cl)cc1)c1ccsc1)C1CCN(Cc2ccc(Oc3ccccc3)cc2)CC1 (centres undefined)	-4	-1	-20	.	4014
CCc1nc2ccc(C(=O)N3CCN(C(=O)c4ccco4)CC3)cn2c1N(C)C(=O)Nc1ccccc1OC	-11	0	6	.	3840
CCOC(=O)c1c(-c2ccccc2)csc1NC(=O)c1ccc(S(=O)(=O)N2CC(C)OC(C)C2)cc1 (centres undefined)	-1	2	-1	-6	23061*
CC1CCCN(S(=O)(=O)c2ccc(NC(=O)C3CCN(C(=O)c4ccco4)CC3)cc2)C1 (centres undefined)	-19	1	-2	10	3816
Cc1nc(NCc2ccccc2)[nH]c(=O)c1CCC(C)C	0	-1	0	6	24000*
C[C@@H](NC(=O)[C@@H]1CCCN1C(=O)[C@@H]1CCCN1C(=O)c1ccccc1)c1ccccc1	0	0	4	.	4334
